Pin1 inhibitor: inhibitors of human Pin1 | Potency, µM (highest dose often 115 µM), inactives show top-dose activity, negative = inhibition, actives largely listed as inhibitors | Pin1 FP peptide displacement, HiFluor488, 10 min | AID 504891 | Q13526 | 390,000 tested, 0.009% active; active = well fitted inhibition curve with a large enough effect in the polarisation, with a control signal flat, not every such curve was filed as active; inconclusive = small, poorly fitted or top-dose-only effect, or effect the other way, or a change in a side signal; inactive = no such curve, though single readings can be large or run the other way; the % refers to the polarisation; note: potency is the fitted concentration of half-maximal effect; % is set by controls: 0 for no effect and ±100 for the full control effect
Target sequence (Q13526 whole entry, looked up): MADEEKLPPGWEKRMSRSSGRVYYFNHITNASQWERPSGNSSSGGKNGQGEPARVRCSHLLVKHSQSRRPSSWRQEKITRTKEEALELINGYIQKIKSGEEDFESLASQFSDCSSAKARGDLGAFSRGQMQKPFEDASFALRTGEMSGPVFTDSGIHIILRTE
PKM2 activator: increases activity of human pyruvate kinase M2 | P14618 | purified PKM2, Kinase-Glo ATP luminescence, activation; response scale: 0% is enzyme alone, no compound | Potency, µM (highest dose often 57.5 µM), without a hit: at the highest dose activation, hits mostly activators | 260,000 tested, 0.34% active; note: potency is the fitted concentration of half-maximal effect; % is set by controls: 0 for no effect and ±100 for the full control effect; nearly all actives have a fitted effect of over 55% in size
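hPK-M2, >95% pure; 0.1 mM ADP / 0.5 mM PEP final; imidazole pH7.2 buffer w/ 7 mM MgCl2, 50 mM KCl; 1 h RT; Kinase-Glo lum. Intermediate enzyme activity for dual inhibitor/activator qHTS.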
IL-2 act: IL-2 activation | AID 652025 | 360,000 tested, 0.065% active | IL-2 activation reporter assay, cell-based qHTS; stimulated with anti-CD3/CD4/CD28 beads; in transgenic mouse T cells | activation, % (series mostly up to about 46 µM); in the data active = activation above about 50%; inconclusive = mostly about 30% to 49%; note: 0% is about no effect
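Readout is EGFP and DsRed signal by fluorescent plate cytometry after 18 h at 37 degrees C. Transgenic mouse T cells (750/well) received compound for 60 min before bead stimulation (anti-CD3, anti-CD4, anti-CD28); memory T cells served as non-tolerant control.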
ClpP mod: qHTS Assay for Activators of ClpP; ATP-dependent Clp protease proteolytic subunit (Bacillus subtilis (strain 168)), P80244; purified B. subtilis ClpP, FRET peptide cleavage, 20 min; Potency, µM (highest dose often 57.5 µM), for the others: top-dose activity change, negative = active; 340,000 tested, 1.9% active; AID 651965, 2013; active = well fitted falling curve with a large enough effect; inconclusive = small, poorly fitted or top-dose-only effect; inactive = no such curve, though single readings can be large or run the other way; note: potency is the fitted concentration of half-maximal effect; the source files actives as falling curves though it sought activators and does not explain the sign; nearly all actives have a fitted effect of over 65% in size
Target sequence (P80244 whole entry, looked up): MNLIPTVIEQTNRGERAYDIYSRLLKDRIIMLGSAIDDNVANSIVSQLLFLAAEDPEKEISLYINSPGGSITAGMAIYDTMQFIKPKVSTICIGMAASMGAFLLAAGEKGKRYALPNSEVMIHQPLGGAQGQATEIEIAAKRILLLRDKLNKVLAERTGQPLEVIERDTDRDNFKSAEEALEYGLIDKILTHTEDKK
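Buffer: 100 mM Tris/HCl pH8, 100 mM KCl, 0.05% low protease BSA, 2.5% glycerol, 0.01% Tween-20. ClpP 10 microg/mL final; 20 min RT; delta FRET normalized to ADEP and DMSO controls.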
Integrin act MD: integrin-mediated muscular dystrophy alleviation activation; Potency, µM (doses to about 38.3 µM), without a hit: top-dose activation, hits mostly activators; AID 624291; alpha7betagal myoblasts, beta-gal FDG fluorescence, 48 h; 350,000 tested, 0.064% active;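 note: potency is the fitted concentration of half-maximal effect; 100% = response of the positive control SU9516; nearly all actives have a fitted effect of over 60% in size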
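Alpha7betagal+/- myoblasts (passage 13) were plated 16-24 hr, then exposed to compounds (1:260 dilution of DMSO stock) for 48 hours at 37C. After MPER lysis, β-galactosidase reporter activity was read as FDG fluorescence (ex 480/em 540) after 30 minutes.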
USP2a inh: blocks human ubiquitin-specific protease USP2a. O75604. USP2 core, Ub-CHOP2 coupled fluorogenic reporter, 485/531. Potency, µM (titrated, usually from 38.3 µM), inactives show at the top dose activity change, negative = inhibition, most hits filed as inhibitors. 330,000 tested, 0.01% active;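 note: potency is the fitted concentration of half-maximal effect; plate controls were DMSO wells for no effect and full inhibition by NEM control for full effect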
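Deubiquitinase activity read as fluorescence (485/531 nm) after Ub-CHOP2 cleavage activates the enterokinase reporter on its substrate; USP2 core 10nM, Ub-CHOP2 and substrate 25nM each, 30min compound preincubation then 60min RT; data normalized to NEM, curves fitted.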
ClpP inh valid: inhibits B. subtilis ClpP protease, hit validation. shares compounds with ClpP mod. purified B. subtilis ClpP, FRET-FV substrate cleavage, 20 min. Potency, µM (top dose mostly 57.5 µM), for the others: at the highest dose activity change, negative = inhibition, most hits filed as inhibitors. 470 tested, 40% active; note: potency is the fitted concentration of half-maximal effect; % is set by controls: 0 for no effect and ±100 for the full control effect; nearly all actives have a fitted effect of over 70% in size
Starred values were filed as active, the others as inactive; ? = inconclusive; / = no result given; [ ] = another dose, or the depositor's remark. In the library only some 1.9% were active in any assay of this set; here they are far more common. Unless noted, calls come from the whole dose curve; as a rule, active = well fitted curve in the direction sought with a large enough effect; inconclusive = small, poorly fitted or top-dose-only effect, or another doubt; inactive = no such curve, though single readings can be large; an effect the other way counts as inactive or inconclusive.

SMILES | Pin1 inhibitor | PKM2 activator | IL-2 act | ClpP mod | Integrin act MD | USP2a inh | ClpP inh valid
O=C(Nc1cccc(NC(=O)c2ccc(-c3ccc(Br)cc3)o2)c1)c1ccccc1 | 4% | -2% | 1 | 521% | 24% | -1% | 22µM*
Cn1c2ccccc2c2c(C(=O)N3CCN(c4ccc(F)cc4)CC3)cn(C3CCCCC3)c(=O)c21 | 9% | / | / | ? | / | / | /
CCCOc1ccc(C(=O)Nc2ccc3oc(-c4ccc(N(C)C)cc4)nc3c2)cc1 | 0% | / | / | 1.3µM* | / | / | 1%
O=C(Nc1ccccc1)c1snc2c(=O)[nH]cnc12 | -1% | 4% | 0 | / | 6% | -1% | /
CCOc1ccc(-n2nc3ccc(NC(=O)c4ccc5c(c4)OCCO5)cc3n2)cc1 | 2% | -13% | 0 | 8.9µM* | -43% | 1% | ?
Cc1noc(C)c1-c1ccc2ncnc(NCc3cccn3C)c2c1 | -5% | / | / | / | / | / | /
CC1=C(c2ccc(C)c(C)c2)S(=O)(=O)N(Cc2ccc(C(=O)NC(C)c3ccccc3)cc2)C1=O (stereo unspecified) | 17% | / | / | 5.6µM* | / | / | 34µM*
CCC(C)c1ccc2oc(-c3ccc(NC(=O)c4ncn[nH]4)cc3)nc2c1 (stereo unspecified) | 13% | -16% | -1 | 10µM* | 19% | 0% | 22µM*
CN(C)CCNC(=O)c1sc2nc(-c3ccccc3)cc(C(F)(F)F)c2c1N | 21% | -1% | -1 | / | -3% | -1% | /
C/C=C/C(=O)N1CC2(CC(c3cccc(NC(=O)CCCCC)c3)=NO2)C[C@H]1C(N)=O (stereo partly specified) | / | 0% | / | / | / | 5% | /
COc1ccc(-c2nc(NC(=O)c3ccc(OCC(=O)Nc4ccc(F)cc4)c(OC)c3)sc2C)cc1 | 4% | 2% | -1 | 144% | -28% | -6% | 19µM*
O=[N+]([O-])c1ccc2c(c1)/C(=C/c1ccc(C=S)cc1)C=C2 | / | / | / | 1% | / | / | /
Cc1ccc2oc(-c3ccc(NC(=O)CC(C)C)cc3)nc2c1 | -10% | -1% | -3 | 8.9µM* | 8% | 0% | ?
O=c1[nH]c2cc(Cl)ccc2c(O)c1-c1ccc(Oc2ccccc2)cc1 | / | / | / | / | / | / | -15%
Clc1cc2nc3ccccn3c2cc1Cl | ? | 0% | 0 | 8.9µM* | -22% | -2% | 19µM*
CC(NC(=O)C1CCN(S(=O)(=O)c2ccc(F)cc2)CC1)c1ccccc1 (stereo unspecified) | -4% | / | / | ? | / | / | -1%
COc1ccc2oc(=O)c(C(=O)Oc3ccc(NC(C)=O)cc3)cc2c1 | -2% | 0% | -1 | 82% | 2% | 1% | 5%
COc1ccc(CCNc2cc(C)nc3c(-c4ccc(Cl)cc4)cnn23)cc1OC | 10% | 9% | -1 | 8.9µM* | -16% | 2% | 24µM*
COc1cc2nc(N(C)C)nc(NC3CCN(C)CC3)c2cc1OC | / | / | / | 4% | / | / | /
O=C(Nc1ccc2nc(SCC(=O)N3CCc4ccccc43)sc2c1)c1ccc(F)cc1 | 3% | / | / | 416% | / | / | 24µM*
COc1ccc(S(=O)(=O)N2CCC[C@H]2C(=O)NC2=NCCS2)cc1 | 3% | 1% | -3 | 1% | 28%[7.66 µM] | 2% | /
COc1ccc(CNC(=O)c2cccc(C)c2[N+](=O)[O-])cc1 | -2% | -1% | 1 | -2% | 21% | 2% | /
CCN(CC)CCCNC(=O)c1ccccc1C | 0% | -2% | -4 | 0% | -4% | 2% | /
COc1ccc(-c2csc3ncnc(Nc4cc(OC)cc(OC)c4)c23)cc1 | 7% | / | / | ? | / | / | /
CCOC(=O)c1cccc(NC(=O)c2sc3nc[nH]c(=O)c3c2C)c1 | 5% | / | / | -2% | / | / | /
